Screens (PubChem)
ADAM10 inh: human ADAM10 inhibitors, primary screen, biochemical, QFRET, HTS. recombinant ADAM10, EDANS/DABCYL FRET peptide cleavage, 3 h. 0.62% of 370,000 active. Disintegrin and metalloproteinase domain-containing protein 10 (Homo sapiens), O14672. AID 720582, 2013. inhibition, % at 7 µM;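 active means inhibition above a per-campaign cutoff equal to the mean of compounds falling between control-based bounds plus 3 SD, cut at about 20% in these data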
GRIN3A LBD mod: binders of NR3A ligand-binding domain, primary screen, biophysical, differential scanning fluorimetry, uHTS; 2.5% of 340,000 active; Tm shift relative to glycine control, % at 25 µM; NR3A LBD differential scanning fluorimetry, Tm shift; 0% = protein alone, 100% = glycine-bound protein;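 active means melting temperature shift of at least 10% of the positive control shift, at one fixed dose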
ADAM17 inh: ADAM17 inhibitors, primary screen, biochemical, QFRET. AID 720648, 2013. recombinant ADAM17, EDANS/DABCYL FRET peptide cleavage. 0.83% of 370,000 active. inhibition, % at 6.95 µM. Disintegrin and metalloproteinase domain-containing protein 17 (Homo sapiens), P78536;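 active means inhibition above the mean of compounds lying between control limits plus 3 SD, set per campaign, cut at about 8.5% in these data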
AHR activator: AHR activators, primary screen, cell-based, luminescence, luciferase reporter, human; activation, % at 5 µM; 2.5% of 320,000 active; AHR-responsive luciferase reporter cells; Aryl hydrocarbon receptor (Homo sapiens), P35869; in the data active means activation above about 47%
Target sequence (P35869 whole entry, looked up): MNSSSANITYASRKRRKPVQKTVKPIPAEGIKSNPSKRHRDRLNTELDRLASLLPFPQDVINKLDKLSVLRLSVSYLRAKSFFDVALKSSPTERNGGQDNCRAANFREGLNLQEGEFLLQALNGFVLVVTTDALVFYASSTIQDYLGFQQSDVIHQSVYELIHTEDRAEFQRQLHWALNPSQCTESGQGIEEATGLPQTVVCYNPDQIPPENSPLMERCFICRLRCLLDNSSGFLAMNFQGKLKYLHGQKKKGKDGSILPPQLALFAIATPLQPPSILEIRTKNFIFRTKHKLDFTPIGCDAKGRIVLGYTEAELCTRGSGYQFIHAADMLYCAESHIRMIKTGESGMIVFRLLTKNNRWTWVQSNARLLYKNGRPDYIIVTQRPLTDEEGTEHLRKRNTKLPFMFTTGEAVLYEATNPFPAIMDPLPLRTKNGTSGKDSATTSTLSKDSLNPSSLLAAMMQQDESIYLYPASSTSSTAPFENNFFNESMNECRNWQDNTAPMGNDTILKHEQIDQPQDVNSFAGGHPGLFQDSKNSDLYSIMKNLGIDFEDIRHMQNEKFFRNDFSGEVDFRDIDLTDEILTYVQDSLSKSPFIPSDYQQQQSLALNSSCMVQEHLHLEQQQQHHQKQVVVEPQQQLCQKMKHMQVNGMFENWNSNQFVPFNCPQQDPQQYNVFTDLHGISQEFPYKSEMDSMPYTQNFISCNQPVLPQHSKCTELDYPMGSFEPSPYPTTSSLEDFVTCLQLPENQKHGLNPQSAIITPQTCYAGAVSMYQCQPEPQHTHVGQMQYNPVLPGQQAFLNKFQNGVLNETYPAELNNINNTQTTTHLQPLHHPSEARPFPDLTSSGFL
rCAG binder: binders of r(CAG) RNA repeats, primary screen, biochemical, fluorescence | r(CAG) RNA repeat, TO-PRO-1 dye displacement fluorescence | inhibition, % at 3 µM | 1.3% of 370,000 active | AID 651821, 2012;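 active means inhibition above the plate cutoff, the mean of all test compounds on that plate plus 3 SD, cut at about 35% in these data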;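 further: higher means more dye released from RNA so lower well fluorescence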
proKLK7 act: proKLK7 zymogen activators, primary screen, biochemical, fluorescence intensity. Kallikrein-7 (Homo sapiens), P49862. purified proKLK7, EDANS-DABCYL substrate fluorescence; 100% is mature enzyme control, 0% vehicle. activation, % at 7 µM. 0.9% of 370,000 active. AID 652039, 2013;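 active means activation above the mean of all tested compounds plus 3 SD, computed per campaign excluding outliers beyond control limits, cut at about 13% in these data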
Large screens that a line does not name were inactive. Most compounds without a hit are left out; they make up all but 7% or so of the library.

O=C(Cc1c[nH]c2ccccc12)Nc1ccc(Nc2cccnc2)cc1	none (no result: GRIN3A LBD mod, AHR activator)
Cc1ccc(OCC(=O)Nc2ccc(S(=O)(=O)Nc3onc(C)c3C)cc2)cc1	none
CCCNC(=O)C1(C)CCCN(Cc2cccc(C#N)c2)C1 (stereo not given)	none (no result: GRIN3A LBD mod, AHR activator)
CN(C)c1ccc(N=Cc2nc(-c3ccccc3)oc2OC(=O)c2ccccc2)cc1	AHR activator 49.5
C[C@@H]1CCN(C2CC2)S(=O)(=O)c2c(cccc2N2CC[C@H](N(C)C)C2)O1	none (no result: GRIN3A LBD mod, AHR activator)
COC(=O)CNC(=O)c1ccc(F)cc1	none
O=C(c1cc2cc(Br)ccc2[nH]1)N1CCc2ccccc21	none (no result: AHR activator)
CCOc1cc(NC(=S)NC)c(OCC)cc1NC(=O)c1ccc(OC)cc1	none
COC(=O)[C@H](CCSC)NC(=O)Nc1ccc(C)cc1	GRIN3A LBD mod 11
O=C(N/C(=C/c1ccc(Br)cc1)c1nc2ccccc2[nH]1)c1ccco1	AHR activator 67
COC(=O)c1c(-c2ccc(OC)cc2)c2c(c3c4cc(OC)ccc4n(S(=O)(=O)c4ccc(C)cc4)c13)C(=O)N(C)C2	none (no result: GRIN3A LBD mod, AHR activator)
COC(=O)c1ccc(=O)c2nc3/c(=C/O)c(O)cc(=O)c3[nH]c12	rCAG binder 69
CC[C@@H]1CC=C[C@H]2[C@H]1C(=O)N(Cc1ccccc1)[C@H]2c1ccoc1	none (no result: ADAM10 inh, ADAM17 inh, rCAG binder, proKLK7 act)
N#CC(C(=O)Nc1cccc(Cl)c1)=C1Nc2ccccc2N1	GRIN3A LBD mod 10.2
Cc1cc2nc3n(c2cc1C)CCCN3	AHR activator 73
CCOC(=O)[C@@H](C)N(Cc1ccc(OC)cc1)S(=O)(=O)N(Cc1ccccc1)[C@H](C(=O)OC)C(C)C	none
COc1c(Br)cc(Br)cc1/C=N/NC(=O)c1cccnc1	none (no result: AHR activator)
C[C@H]1CN([C@@H](C)CO)C(=O)CCCn2cc(nn2)CO[C@@H]1CN(C)C(=O)Nc1ccc2c(c1)OCCO2	none (no result: GRIN3A LBD mod, AHR activator)
O=C(NC1CCCCC1)C(c1cccc2ccccc12)n1c(=O)c(-c2ccco2)nc2ccccc21 (stereo not given)	rCAG binder 35.3 (no result: GRIN3A LBD mod, AHR activator)
O=C(CN1C(=O)NC(Cc2ccccc2)C1=O)Nc1ccc(F)c(Cl)c1 (stereo not given)	GRIN3A LBD mod 29
COC(=O)[C@]12C[C@H](CC(=O)N3CCN(C(=O)C4CC4)CC3)C(=O)N(Cc3cccc4ccccc34)C1=C[C@H](C(C)C)O[C@@H]2C1CC1	none (no result: GRIN3A LBD mod, AHR activator)
COc1c(Br)cc([N+](=O)[O-])c(OC)c1C(=O)NC(=O)Nc1c(Cl)cccc1Cl	none
Cc1cccc(-c2cc3nc(C)cc(NCCCn4ccnc4)n3n2)c1	AHR activator 48.2
COc1ccc(NC(=O)C#Cc2ccccc2)cc1	GRIN3A LBD mod 10.1
O=C(Nc1cc(SCCO)cc([N+](=O)[O-])c1)c1ccc(Br)o1	AHR activator 51.9
Fc1ccc2cnc(-c3ccccc3F)cc2c1	none
COc1ccc2cc(C(=O)N3CCc4ccccc43)[nH]c2c1	AHR activator 82.4
COC(CNC(=O)[C@H](Cc1ccccc1)NCC(=O)NC1CCCCC1)OC	none (no result: GRIN3A LBD mod, AHR activator, rCAG binder, proKLK7 act)
CCOc1cccc(/C=N\NC(=O)c2cnccn2)c1O	none (no result: GRIN3A LBD mod, AHR activator)
CCOC(=O)Cn1cc(CN2C(C(=O)OC)CN(Cc3ccccc3)CCS2(=O)=O)nn1 (stereo not given)	none (no result: GRIN3A LBD mod, AHR activator)
CN=C1S/C(=C/c2cc(C)n(Cc3ccccc3)c2C)C(=O)N1C	none (no result: GRIN3A LBD mod, AHR activator, rCAG binder, proKLK7 act)
Cc1ccc(F)cc1CNC(=O)C1CCC(=O)N(CCCN2CCCC2=O)C1 (stereo not given)	GRIN3A LBD mod 13.1
CN(C)c1ccc(C2C3CCCc4ccccc4C3=NN2C)cc1 (stereo not given)	AHR activator 61
COCCn1c(SCC(=O)Nc2ccccc2F)nc2c([nH]c3ccccc32)c1=O	AHR activator 61
O=C(N/N=C/c1ccsc1)c1cc(-c2cccs2)nc2ccccc12	GRIN3A LBD mod 12
CCCCCCC(=O)NC1CCCCN(Cc2ccc(C)cc2)C1=O (stereo not given)	none (no result: GRIN3A LBD mod, AHR activator)
CCCCOc1cccc(C(=O)Nc2ccc(NC(=O)c3cccs3)cc2)c1	GRIN3A LBD mod 21.9
Cc1ccc(S(=O)(=O)N2CCOCC2)cc1C(=O)O	none
O=C(NC(=S)NCCC1=CCCCC1)c1cncc(Br)c1	none
Cc1nc2c(sc(=S)n2Cc2ccco2)c(=O)n1CC(=O)Nc1ccc(F)cc1	GRIN3A LBD mod 14
O=S(=O)(Nc1nc2ccccc2nc1NCc1ccco1)c1ccc(Cl)cc1	none
Nc1nc2c(ncn2[C@@H]2O[C@H](C(=O)NCC3CCCCC3)[C@@H](O)[C@H]2O)c(=O)[nH]1	none (no result: GRIN3A LBD mod, AHR activator)
COc1cccc(NC(=O)CN(C)C(=O)/C=C/c2cn(-c3ccccc3)nc2-c2ccc(OC)c(OC)c2)c1	none (no result: AHR activator)
Cc1ccc(NC(=O)Nc2cccc([N+](=O)[O-])c2)cc1F	GRIN3A LBD mod 34
COc1ccc(C(c2nnnn2C2CCCC2)N2CCN(C3CCCC3)CC2)cc1OC (stereo not given)	GRIN3A LBD mod 11
CC(C1=CCCCC1)c1cnn(C)c1 (stereo not given)	none (no result: GRIN3A LBD mod, AHR activator)
O=C(O)C(=O)/C(=C\c1ccc([N+](=O)[O-])cc1)c1ccc2ccccc2n1	none
O=c1c2[nH]c3ccccc3c2ncn1CCN1CCCCC1	AHR activator 72
Cc1ccc2nc(SC(C)C(=O)Nc3cccc([N+](=O)[O-])c3)[nH]c2c1 (stereo not given)	AHR activator 66
O=C(/C=C/c1ccccc1Cl)NCCc1ccc(F)cc1	GRIN3A LBD mod 14
O=C(N/N=C/c1cccc(O)c1)c1cc(-c2ccccc2)nc2ccccc12	GRIN3A LBD mod 15
O=C1CC(c2ccc(S(=O)(=O)NCc3ccncc3)cc2)CN1 (stereo not given)	AHR activator 78.0
CCOc1ccc(OCc2ccc(C(=O)NCc3cccnc3)o2)cc1	none
CCN(CC)c1ccc(NC(=O)CSc2nc3ccccc3c(=O)[nH]2)cc1	AHR activator 63
COc1ccc(S(=O)(=O)N2CCN(C(=O)c3cc(-c4ccc(C)cc4)n[nH]3)CC2)cc1	none
COc1ccc(-c2nc3c4ccccc4[nH]c(=O)n3n2)cc1	AHR activator 111.7
COC(=O)[C@]12C[C@H](CC(=O)NCc3ccc(C)o3)C(=O)N(Cc3ccco3)C1=C[C@H](C1CCCC1)O[C@@H]2C	none (no result: GRIN3A LBD mod, AHR activator)
O=C(c1ccccc1F)N1CCN(S(=O)(=O)c2ccc(S(=O)(=O)N3CCCCCC3)cc2)CC1	none
Cc1cccc(Cn2cc(COC(=O)NCCc3ccccc3)nn2)c1	none (no result: GRIN3A LBD mod, AHR activator)
Cn1nnc2cc(NC(=O)Nc3ccccc3F)ccc21	none (no result: GRIN3A LBD mod, AHR activator)
N#Cc1cn(CCOc2ccccc2F)c2ccccc12	AHR activator 49
CC(=O)c1sc(N/N=C\c2ccc(N(C)C)cc2)nc1C	AHR activator 57.2
Cc1cccc(C(=O)Nc2ccc(S(=O)(=O)Nc3nc(C)cc(C)n3)cc2)c1	GRIN3A LBD mod 13
CCCCN1CC(COCc2ccccc2)Oc2cccc(N3CCCCC3)c2S1(=O)=O (stereo not given)	none (no result: GRIN3A LBD mod, AHR activator)
COC(=O)c1cc2c(c3c4cc(F)ccc4n(S(=O)(=O)c4ccc(C)cc4)c13)C(=O)N(Cc1ccc(N(C)C)cc1)C2	none (no result: GRIN3A LBD mod, AHR activator)
